Data on 40 molecules can be found in PubChem BioAssay (NCI).

Compounds without any hit were thinned out: in the full panel of roughly 79,000, 15% have a hit. Activity calls are given as the source filed them. No stated cut-off is given here; in the data, active means growth inhibition above about 70%; inactive means the rest.

The nature of this experiment: NCI Yeast Anticancer Drug Screen. Data for the rad50 strain (AID 155).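 Further: 0% = growth of vehicle-only cultures of the same strain.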 Conditions: S. cerevisiae rad50 strain growth inhibition; at 50.0 µM; stronger effect = higher value. The method, then:
Growth inhibition of yeast strains with defined genetic alterations is measured as a screen for potential anti-cancer activity. Selected strains with alterations in DNA damage repair or cell cycle control were exposed to compounds and growth inhibition was measured relative to vehicle treated controls. The strain used in this assay is rad50
`COc1ccc2c(c1OC)C(=O)OC2(O)C1=NCCc2cc3c(cc21)OCO3` (stereo not given): the growth inhibition was 19% (inactive).

`O=C(Nc1ccc(S(=O)(=O)NC2CCCCC2)cc1)OC(c1ccccc1)c1ccccc1`: the growth inhibition was 21.6% (inactive).

Turning to `C1CCC(C2CCCC[N-]2)[N-]C1.C1CCC(C2CCCC[N-]2)[N-]C1.[Cl][Ru][Cl]` (stereo not given), the growth inhibition was 47% (inactive).

As to `CC(=O)NC(Cc1cccc2ccccc12)C(=O)O` (stereo not given), the growth inhibition was 0.55% (inactive).

For `C[N+]([O-])(Cc1ccccc1)c1ccccc1` (stereo not given), the growth inhibition was -3.6% (inactive).

Regarding `CC1=NN(C(=O)c2ccc(Cl)cc2)C(=O)/C1=C/c1ccccc1O`, the growth inhibition was 4.25% (inactive).

`CCOC(=O)CN`: the growth inhibition is -0.25% (inactive).

For the molecule `O=C(O)c1cccnc1Cl`, the growth inhibition was 10.2% (inactive).

`O=C(c1ccccc1)N1C(=S)N=C(Nc2ccccc2)C1=Nc1ccccc1`: the growth inhibition is -15.8% (inactive).

Consider `CCOC(=O)C(NC(=O)/C=C\C(=O)O)C(C)C` (stereo not given), for which the growth inhibition is 3.7% (inactive).

Regarding `C=CCc1cccc(CC=C)c1OCCN(CC)CC`, the growth inhibition was 13.4% (inactive).

Take `CC(O)C(=O)NN` (stereo not given): the growth inhibition was 0.75% (inactive).

For `COc1cc(C(=O)C/C(CCC(=O)Nc2ccccc2[N+](=O)[O-])=N\NC(=O)CC#N)ccc1O`, the growth inhibition is -25.9% (inactive).

For `COc1ccc(/C=N\S(=O)(=O)c2ccc(OC)cc2)cc1`, the growth inhibition was 16.3% (inactive).

In the case of `CC(C)C(C(=O)O)N(CC1(O)OCC(O)C(O)C1O)N=O` (stereo not given), the growth inhibition was -0.2% (inactive).

Take `CN1C(=O)C(=O)OC1=C(c1ccccc1)c1ccccc1`: the growth inhibition is 2.9% (inactive).

As to `OC1CCSc2ccccc21` (stereo not given), the growth inhibition was 28.6% (inactive).

Consider `COc1ccc(-c2nc(-c3cc4c(ccc5ccccc54)oc3=O)cs2)cc1`, for which the growth inhibition was 24.4% (inactive).

For the molecule `NCCC1([N+](=O)[O-])CCNCC1`, the growth inhibition is 1.9% (inactive).

In the case of `COc1ccc(C2(C=O)NC(=O)NC2=O)cc1` (stereo not given), the growth inhibition is -2.25% (inactive).

Turning to `CCOc1ccc(N=Cc2cc(Br)ccc2O)cc1`, the growth inhibition was 2.55% (inactive).

`NC(=O)C1=CNCCC1`: the growth inhibition was -1.15% (inactive).

With `COc1cccc(C2c3cc4c(cc3OC(Nc3ccccc3)C2C)OCO4)c1OC` (stereo not given), the growth inhibition is -28.4% (inactive).

On to `COc1cc(/C=C2\C=Cc3ccccc32)ccc1N(C)C`, for which the growth inhibition is 5.45% (inactive).

As for `CCCCNc1ccc(Cl)cc1`, the growth inhibition is 0.75% (inactive).

For `CN1CCCC(C(=O)O)(c2ccccc2)CC1` (stereo not given), the growth inhibition was -17.3% (inactive).

Regarding `O=C1OC(=O)C2C3C=CC(CC3)C12` (stereo not given), the growth inhibition is -1.35% (inactive).

Consider `CCOc1nc2c(c(=O)n(C)c(=O)n2C)n1C`, for which the growth inhibition was 26.9% (inactive).

On to `Cc1ccc(Cl)cc1NC(=O)Nc1ccc(Cl)c(Cl)c1`, for which the growth inhibition was -13.1% (inactive).

As for `CC1CCC(C)C(O)C1` (stereo not given), the growth inhibition was -21.9% (inactive).

Regarding `NC1(C(=O)O)CCCc2ccccc21` (stereo not given), the growth inhibition was 13.3% (inactive).

In the case of `CC1(c2ccc[n+](Cc3ccccc3)c2)OCCO1`, the growth inhibition is -15.7% (inactive).

With `CC1NC(C)SC(C)S1` (stereo not given), the growth inhibition is -9.15% (inactive).

Regarding `CN=C(C#N)c1ccccc1`, the growth inhibition is -10.6% (inactive).

For the molecule `CN(C)C1=c2c(=O)n(C)c(=O)n(C)c2=NC2C=CC=CN12` (stereo not given), the growth inhibition is 10.8% (inactive).

Turning to `CCCCCCCCCCC(=O)OCC`, the growth inhibition is -30.2% (inactive).

On to `O=C(O)C(Br)C(Br)C(=O)Nc1cccc2ccccc12` (stereo not given), for which the growth inhibition is 98.8% (active).

For `CCCCc1c2cnccc2c(CCCC)c2c1[nH]c1ccccc12`, the growth inhibition is 88.8% (active).

With `COc1cccc(/C=C2/Sc3sc(C(C)=O)c(C)[n+]3C2=O)c1O`, the growth inhibition is -15.9% (inactive).

In the case of `CCCn1c(C)nc2cc(C(F)(F)F)cc(N)c21`, the growth inhibition was 14.3% (inactive).
